From PubChem BioAssay (EPA / NIEHS) come the findings set out here.

Records with an inconclusive call do not appear. Calls of active or inactive are those of the source. How the source made its calls: active means hit-call score of the fitted dose curve at least 0.9, where 1 is the maximum; inconclusive means response in the unintended direction; inactive means score below 0.9.

The nature of this test: ACEA_AR_agonist_AUC_viability: ACEA Biosciences xCELLigence Real-Time Cell Analysis on Androgen Receptor Agonism for Viability (AID 2283775).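 On AC50: viability read 80 hours after compound addition.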 An outline of the steps:
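22Rv1 cells; impedance growth kinetics; 8-pt 1:4 dilutions from 100 uM top final, ≤0.5% DMSO; n = 2; 80 h read; AUC viability, loss-of-signal vs DMSO.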
In the case of `O=c1[nH]sc2ccccc12`, the AC50 (in general, the midpoint of the concentration-response curve, whichever way the signal moves) was 14.1 µM (active).

For the compound `COc1cccc([C@H](O)C2CCN(CCc3ccc(F)cc3)CC2)c1OC`, the half-maximal activity concentration (AC50) is 50 µM (active).

On to `CN(C)C(=O)C1(N2CCCCC2)CCN(CC[C@@]2(c3ccc(Cl)c(Cl)c3)CN(C(=O)c3ccccc3)CCO2)CC1`, for which the AC50 was 10.5 µM (active).

`CCCCOC(=O)c1ccc(O)cc1`: the half-maximal activity concentration (AC50) is 69.5 µM (active).

In the case of `Clc1ccccc1C(c1ccccc1)(c1ccccc1)n1ccnc1`, the concentration at half-maximal activity (AC50) was 16.9 µM (active).

In the case of `Cc1cccc2ccccc12`, the result was inactive.

Consider `O=C(O)c1ccccc1-n1cc(C(=O)O)c(=O)c2cc(Nc3c(F)cc(F)cc3Cl)c(Cl)cc21`, for which the compound was classed as inactive.

Regarding `Cc1ccc(C(C)C)cc1`, the result was inactive.

`O=C(O)Cn1c(=O)n(Cc2ccc(Br)cc2F)c(=O)c2ccc(Cl)cc21`: the outcome was inactive.

As for `NC(=O)c1nc(-c2cccc(-c3cc(F)ccc3OCC(F)(F)C(F)(F)F)c2)n[nH]1`, the AC50 was 24.6 µM (active).

Consider `Cc1occc1C(=O)Nc1ccc(C(=O)N2CCC(F)(F)/C(=C\C(=O)N3CCC(N4CCCCC4)CC3)c3ccccc32)cc1`, for which the concentration at half-maximal activity (AC50) was 31.2 µM (active).

For `CN1C(=O)CC[C@H]1c1cccnc1`, the call was inactive.

`CC[C@H](NC(=O)c1cc(F)ccc1NS(=O)(=O)c1cccc2cccnc12)c1ccccc1`: the concentration at half-maximal activity (AC50) is 57.2 µM (active).

With `Cc1cc2c(cc1C(F)(F)F)N(C(=O)Nc1ccc(Oc3cccnc3C)nc1)CC2`, the AC50 was 17.1 µM (active).

For the compound `Clc1cc(Cl)c2c(c1)N=C1CCCCCN1C2`, the compound was called inactive.

As to `CCCCCCCCCCCO`, the AC50 was 90.2 µM (active).

As for `Cc1ncc(CO)c(CO)c1O`, the result was inactive.

`CC[C@@H]1C[C@H](N(Cc2cc(C(F)(F)F)cc(C(F)(F)F)c2)C(C)=O)c2cc(C(F)(F)F)ccc2N1C(=O)OC(C)C`: the outcome was inactive.

Turning to `CCCC(=O)OCCC(C)C`, the compound was classed as inactive.

In the case of `CCN(Cc1cccnc1)C(=O)c1cccc(Cl)c1[C@]1(C)C(=O)N(Cc2ccc(OC)cc2OC)c2ccc(Cl)cc21`, the AC50 was 23.8 µM (active).

For the compound `CN1C(=O)N(c2ccccc2Br)Cc2cnc(Nc3ccc4c(c3)OCC(CO)O4)nc21` (stereo unspecified), the AC50 was 20.5 µM (active).

In the case of `CCCCCCCCCC(=O)O`, the result was inactive.

For `COc1ccc2cc(S(=O)(=O)N[C@H](CC(=O)N[C@H](Cc3ccc(CN4[C@H](C)CCC[C@@H]4C)cc3)C(=O)N(C)C(C)C)c3ccc4c(c3)OCO4)ccc2c1`, the AC50 was 9.68 µM (active).

As to `c1ccc2n[nH]nc2c1`, the result was inactive.

In the case of `CCO[Si](CCCNC(N)=O)(OCC)OCC`, the result was inactive.

Take `OCCO`: the result was inactive.
